The text below walks through data of PubChem BioAssay AID1009 (NMMLSC, 2008).

Broadly, the inhibition is the drop in the measured response relative to a control, in per cent.

Among all 190,000 compounds or so, about 200 (0.11%) were called active. No stated cut-off is given here; in the data, active means inhibition above about 40%. The entries come from a sample that favours actives as a whole.

For the test, the target named is Induced myeloid leukemia cell differentiation protein Mcl-1 (Homo sapiens) (UniProt Q07820). The test can be described thus: inhibitors of Bim peptide binding to Mcl-1, primary screen, biochemical, bead-based flow cytometry, multiplex (AID 1009).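 Further: 0% = no compound tracer wells and 100% = peptide blocker.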 Particulars: Bim peptide-Mcl-1 binding, at 10 µM, hits give high values.
Sequence of Induced myeloid leukemia cell differentiation protein Mcl-1 (Homo sapiens) (Q07820 whole entry, looked up): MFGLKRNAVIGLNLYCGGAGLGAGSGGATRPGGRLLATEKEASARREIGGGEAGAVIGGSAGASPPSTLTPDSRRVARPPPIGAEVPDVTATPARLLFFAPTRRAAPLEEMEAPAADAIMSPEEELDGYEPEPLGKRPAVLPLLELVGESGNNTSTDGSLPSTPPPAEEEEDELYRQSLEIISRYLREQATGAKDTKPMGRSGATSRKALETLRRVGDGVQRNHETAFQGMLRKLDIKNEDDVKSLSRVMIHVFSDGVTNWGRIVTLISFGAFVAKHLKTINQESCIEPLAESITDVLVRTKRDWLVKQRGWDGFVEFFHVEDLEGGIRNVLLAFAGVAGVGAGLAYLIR
As to `CN(C)C(=O)c1cccn(Cc2cccc(C(F)(F)F)c2)c1=O`, the inhibition is 0% (inactive). In the case of `COCCNC(=O)NC(=O)COC(=O)C1(c2ccc(Cl)cc2)CC1`, the inhibition was 0% (inactive). Regarding `O=C(CCN1C(=O)c2ccncc2C1=O)Nc1cc(F)ccc1F`, the inhibition was 0% (inactive). Then `CCOC(=O)CN1CCC(c2ccccc2)CC1`, with 2% (inactive); and `COC(=O)CNC(=O)c1ccc(OC2CCN(C(=O)C3CC3)CC2)cc1`, with -2% (inactive); and `CCc1c(SCCC(=O)O)nc2ccccc2c1C`, with -1% (inactive). Consider `COc1ccc(S(=O)(=O)NC(C)C)cc1C(=O)NC1CCCCC1`, for which the inhibition was -1% (inactive). Turning to `Cc1ccc(NN=Nc2nc3c([nH]2)c(=O)n(C)c(=O)n3C)cc1`, the inhibition is -7% (inactive). Consider `CN(C)c1ccc(C(CC(=O)O)C(=O)O)cc1` (configuration not stated), for which the inhibition is -1% (inactive). For `S=c1[nH]cc(-c2ccc(Cl)cc2)n1-c1ccccc1` the value was 3% (inactive); for `COCCNC(=O)COc1ccccc1C`, 2% (inactive). Take `COc1ccc(Cl)cc1NC(=O)COC(=O)C(CC(C)C)N1C(=O)C2CC=CCC2C1=O` (configuration not stated): the inhibition is -1% (inactive). For the compound `COc1ccccc1NC(=O)C[n+]1ccccc1`, the inhibition was 0% (inactive).

On to `NC(=O)c1ccc(N2CCOCC2)nc1`, for which the inhibition was 1% (inactive). Consider `COc1ccc(-c2ccc(CNCCCN3CCOCC3)o2)cc1Cl`, for which the inhibition is 2% (inactive).

As for `Cc1n[nH]c(=O)nc1N/N=C/c1cccs1`, the inhibition is -1% (inactive). As for `Cc1ccc(C(=O)NC(=S)Nc2ccc3[nH]c(=O)[nH]c3c2)cc1C`, the inhibition is -2% (inactive).

Regarding `COc1ccc(CC(NC(C)=O)C(=O)NC2CCN(C(=O)C3CC3)CC2)cc1OC` (configuration not stated), the inhibition was 1% (inactive). For `CN(C)c1ccc(/C=N\S(=O)(=O)c2ccccc2)cc1` the value was -6% (inactive); for `Cc1ccc(S(=O)(=O)N2CCN(C(=O)c3cccs3)CC2)cc1`, -5% (inactive); for `N#CCOc1ccc(C2=NO[C@@H]3[C@@H]4C[C@@H]([C@H]5C(=O)N(c6ccc7c(c6)OCO7)C(=O)[C@@H]45)[C@H]23)cc1`, -7% (inactive). Regarding `COc1ccc(N2CCN(C(=O)C3CCN(S(=O)(=O)c4ccc(C)cc4)CC3)CC2)cc1`, the inhibition was 0% (inactive). Take `Oc1ccc(-c2nncn2-c2ccccc2)cc1`: the inhibition is 0% (inactive). As for `Nc1[nH][nH]c(=O)c1N=Nc1ccc2c(c1)OCO2`, the inhibition was 0% (inactive).

For `COc1ccc([N+](=O)[O-])cc1NC(=O)CC1SC(=Nc2cccc(C)c2C)N(/N=C(\C)c2ccc(C)cc2)C1=O` (configuration not stated), the inhibition was -1% (inactive). As for `CCCCN(CC)CCNC(=O)CCNC(=O)Cn1ccc2ccccc2c1=O`, the inhibition was -4% (inactive). Regarding `CN(CC(=O)NC1CCCC1)S(=O)(=O)c1cnc[nH]1`, the inhibition was -8% (inactive). `COc1ccc(Cl)cc1N(CC(=O)N/N=C/c1ccc(OCC(N)=O)cc1)S(C)(=O)=O`: the inhibition is 1% (inactive). As for `O=C(Nc1ccc(F)cc1)C1CCN(C(=O)c2ccc([N+](=O)[O-])cc2)CC1`, the inhibition is 0% (inactive).

`CCOC(=O)c1cc2c(nc1NC(=S)Nc1ccccc1)CC(C)(CC)OC2` (configuration not stated): the inhibition was -5% (inactive). Then `Cc1ccc2c(c1)C1CN(C)CCC1N2C(=S)Nc1ccc(OC(F)F)cc1` (configuration not stated), with -1% (inactive). For `c1ccc2sc(NN=C3CCCC3)nc2c1` the value was 0% (inactive). Turning to `COc1ccc(N(CC(=O)Nc2ccc(C)cc2C)S(=O)(=O)c2ccccc2[N+](=O)[O-])c(OC)c1`, the inhibition was 4% (inactive). Take `COCCCNC(=S)N1CCCC(c2nc3cc(C)c(C)cc3[nH]2)C1` (configuration not stated): the inhibition is 6% (inactive).

With `O=C(COC(=O)Cn1cnc2ccccc2c1=O)NCC12CC3CC(CC(C3)C1)C2`, the inhibition was -4% (inactive). For `COc1ccc(CC2(CO)CCN(Cc3cnn(C)c3)CC2)cc1` the value was 8% (inactive). Then `CCCc1nc2c([nH]1)C(c1cccnc1)C(C#N)=C(N)O2` (configuration not stated), with -3% (inactive); and `COc1cc(NC(=S)N2CCCC(C)C2)c(OC)cc1Cl` (configuration not stated), with -5% (inactive); and `O=c1[nH]c(CN2CCOCC2)nc2scc(-c3ccccc3)c12`, with 0% (inactive). For `CC(C)C(=O)NCc1cc(-c2ccc(Cl)cc2)no1`, the inhibition was -2% (inactive). As to `Cc1c(C(=O)NC(=S)NCc2cccnc2)oc2ccccc12`, the inhibition was 0% (inactive).

`CCOC(=O)c1sc2nc(C)nc(Nc3ccc(OC)c(OC)c3)c2c1C`: the inhibition is 3% (inactive). As to `CC(=O)Nc1ccc(NC(=S)NC(=O)c2ccc([N+](=O)[O-])c(C)c2)cc1`, the inhibition was 2% (inactive). As to `Cc1cc(C)nc(Nc2ncn[nH]2)n1`, the inhibition is 1% (inactive). Turning to `O=C(CC1SC(=Nc2ccccc2)N(Cc2ccccn2)C1=O)Nc1cccc(Cl)c1` (configuration not stated), the inhibition was 2% (inactive). `Cc1nc2cc(NCc3cccs3)ccc2n1C`: the inhibition was -1% (inactive). Then `Cc1cc(NC(=O)CN2C(=O)NC(CCc3ccccc3)C2=O)no1` (configuration not stated), with -1% (inactive); and `CC(C)N(C)C(=O)CCc1nnc(CCc2c[nH]c3ccccc23)o1`, with -3% (inactive).

With `Cc1c(CCOC(=O)c2cc([N+](=O)[O-])ccc2Cl)sc[n+]1CCCCS(=O)(=O)[O-]`, the inhibition is -1% (inactive). Consider `Cc1ccc(S(=O)(=O)NC(=O)COc2ccccc2C)cc1`, for which the inhibition is 51% (active). As for `COc1ccc2oc(=O)c(C(=O)N3CCCC3)cc2c1`, the inhibition is 3% (inactive). Turning to `CC(C)(C)NC(=O)c1ccc(Cn2cc(C(F)(F)F)ccc2=O)cc1`, the inhibition was -1% (inactive). For `CC/C(=N\NC(=S)NC(C)C)c1ccc(OC(F)F)cc1` the value was -2% (inactive); for `O=C(O)Cc1ccc(NCc2ccccc2Cl)cc1`, -2% (inactive); for `CCCCC(CC)CNC(=O)C(=O)C1C(=O)Nc2ccccc21` (configuration not stated), -2% (inactive). For `CCc1cc(C(=O)OC)c(NC(=O)CC2Sc3ccc(C(F)(F)F)cc3NC2=O)s1` (configuration not stated), the inhibition is -1% (inactive). For `CCCCn1nc(C(=O)OCC(=O)Nc2sccc2C(N)=O)c2ccccc2c1=O` the value was -1% (inactive). For `Cc1cccc(C(=O)OCC(=O)NCC(C)C)c1O` the value was 4% (inactive); for `CCO[C@H]1OC(C(=O)N2CCOCC2)=C[C@@H](c2ccc3c(c2)OCO3)[C@@H]1CCCO`, -2% (inactive); for `COc1cccc(CNC(=O)c2n[nH]c3ccccc23)c1`, 0% (inactive). For `COc1cc(C(O)c2nc3ccccc3n2C)cc(OC)c1OC` (configuration not stated), the inhibition is 0% (inactive). Turning to `O=C(COc1nc2ccccc2nc1N1CCOCC1)NCC(F)(F)F`, the inhibition was -3% (inactive). On to `Cc1cc(OCCN2CCCC2)cc(C(C)C)c1`, for which the inhibition is -3% (inactive). For `Cc1ccc(-c2ccc(/C=N/NC(=O)CN3CCOCC3)o2)cc1[N+](=O)[O-]` the value was -1% (inactive); for `COc1ccc(C(=O)NC2(C(F)(F)F)NC(=O)N(CCCc3ccccc3)C2=O)c(OC)c1OC` (configuration not stated), -3% (inactive); for `CC(NC(=O)CC1SC(N)=NC1=O)c1ccccc1` (configuration not stated), -7% (inactive). For the compound `CCOc1cc(CNCc2ccccn2)ccc1OCC(=O)NC(C)(C)C`, the inhibition was -5% (inactive). For `N#C/C(=C\c1ccc(-c2cccc([N+](=O)[O-])c2)o1)C(=O)NCCN1CCOCC1` the value was 0% (inactive); for `COc1ccc(-c2nc(CN3CCN(c4ncccn4)CC3)c(C)o2)cc1C`, -2% (inactive). `CCN1CCN(C(=O)CN(C)S(=O)(=O)c2ccc3ccccc3c2)CC1`: the inhibition is 0% (inactive). On to `CCCNC(=O)OC[C@H]1O[C@H](CCO/N=C/[C@@H](NS(=O)(=O)c2ccc(C)cc2)[C@H](C)/C=C/CC(=O)OC)C=C[C@@H]1Oc1ccc(OC)cc1`, for which the inhibition was -2% (inactive). Take `O=C1CCC/C(=N\NC(=O)NC2CCCCC2)C1`: the inhibition was 1% (inactive). For the compound `Cc1[nH]c2ccccc2c1SCC(=O)Nc1nccs1`, the inhibition was -1% (inactive). For `CCOC(=O)N1CCC(c2cc(=O)n(-c3ccccc3)[nH]2)CC1` the value was 42% (active); for `COc1ccc(CN(C)C(=S)Nc2ccc(Cl)cc2Cl)cc1`, 1% (inactive). As to `O=C(c1ccc(F)cc1)N1CCC(n2nnc3ccccc32)CC1`, the inhibition is -2% (inactive). For `Cc1nnsc1C(=O)N/N=C/c1cccc(C(F)(F)F)c1`, the inhibition was -2% (inactive). For `CCCNC(=O)NC(=O)COC(=O)CC(NC(N)=O)c1ccc(Cl)cc1` (configuration not stated), the inhibition is -8% (inactive). For `COc1cccc(NC(=S)C(C#N)=C2N(C)c3ccccc3N2C)c1` the value was -1% (inactive); for `O=C(/C=C/c1ccccc1)Oc1coc(CSc2ncccn2)cc1=O`, 0% (inactive). As to `CC(C(=O)NCC1CCCCC1)N(C)Cc1cccc(Cl)c1` (configuration not stated), the inhibition is -1% (inactive).

In the case of `O=C(N/N=C/c1ccco1)c1ccc(NC(=O)C2CC2)cc1`, the inhibition is -2% (inactive). As for `Cc1ccccc1NC(=O)Cn1c(=O)n(CC2CCCO2)c(=O)c2ccccc21` (configuration not stated), the inhibition was -1% (inactive). With `CSc1ccc(/C=C/C(=O)NC23CC4CC(CC(C4)C2)C3)cc1`, the inhibition was -2% (inactive). As to `CN1CCN(CCNC(=O)Nc2ccc([N+](=O)[O-])cc2)CC1`, the inhibition is -3% (inactive). Regarding `CC(=O)Nc1ccc(S(=O)(=O)N(C)c2ccc(OCC(=O)OCC(=O)N3CCCCC3)cc2)cc1`, the inhibition is -2% (inactive).

With `C=CCN(Cc1nc(-c2cc(OC)c3c(c2)OCO3)oc1C)C1CCS(=O)(=O)C1` (configuration not stated), the inhibition is -1% (inactive). In the case of `COc1cc(NC(=O)COC(=O)c2cnc(C)cn2)c(C)cc1[N+](=O)[O-]`, the inhibition is 0% (inactive). For `C/C(=N/OC(=O)c1c(-c2c(F)cccc2Cl)noc1C)c1cnccn1` the value was -2% (inactive); for `Cn1c(-c2sccc2OCc2cccc(C(F)(F)F)c2)n[nH]c1=S`, -4% (inactive). Turning to `Cc1ccc(C(=O)O)cc1NC(=O)c1ccc(Cn2nc(C)c(Cl)c2C)o1`, the inhibition is 1% (inactive). Then `CCC(=O)N1c2ccccc2NC2=C(C(=O)CCC2)C1c1ccco1` (configuration not stated), with 0% (inactive); and `COC(=O)c1cc(NC(=O)c2cccnc2)ccc1N1CCOCC1`, with -2% (inactive); and `Cc1cc(NC(=O)CSCc2ccccc2C)no1`, with 0% (inactive). Consider `Cn1cc(Cl)c(C(=O)NNC(=S)Nc2cccc(Cl)c2)n1`, for which the inhibition is -1% (inactive). With `O=C(O)c1ccc2c3c(cccc13)C(=O)N(OS(=O)(=O)c1ccccc1)C2=O`, the inhibition is 1% (inactive). Regarding `Cc1ccc(S(=O)(=O)NCC(=O)OCC(=O)N2CCc3ccccc32)cc1`, the inhibition was -6% (inactive).
